High-throughput results from PubChem BioAssay.
TRPV1 ag = agonists of human vanilloid receptor 1 (TRPV1); Q8NER1; TRPV1-expressing cells, Fluo-8 calcium influx, agonist mode; activation, % at 8.33 µM; 320,000 tested, 0.19% active; AID 540275; in the data active = activation above about 80%; inconclusive = between about 30% and that limit; note: 0% is about no effect
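Fluo-8 calcium influx in TRPV1-expressing cells, kinetic read (ex 480/em 520 nm). Compound added and read 3 min for agonist activity, followed by capsaicin at EC20 final and 2 min further read for enhancement.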
TRPV1 PAM = potentiators of human vanilloid receptor 1 (TRPV1); potentiation, % at 8.33 µM; 320,000 tested, 0.02% active; Q8NER1; TRPV1-expressing cells, Fluo-8 calcium influx, capsaicin EC20 potentiation; in the data active = potentiation above about 80%; inconclusive = between about 30% and that limit; note: 0% is about no effect
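Cells expressing TRPV1 were dye-loaded with Fluo-8 and read kinetically: 10 s baseline, 3 min after compound (agonist portion), then 2 min after EC20 capsaicin (allosteric enhancer portion). Calcium-bound dye fluorescence at 480/520 nm.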
A-T KAP1 phos = potential ataxia-telangiectasia treatments restoring KAP-1 phosphorylation; Potency, µM (highest dose often 57.5 µM), inactives show at the top dose activation, most hits filed as activators; AID 485349; F2112 A-T fibroblasts, KAP-1 phosphorylation AlphaLISA; neocarzinostatin DNA damage 30 min before lysis; 320,000 tested, 0.19% active; note: potency is the fitted concentration of half-maximal effect; % of control where 0% means no effect; nearly all actives have a fitted effect of over 45% in size
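hTERT-immortalized A-T patient fibroblasts (F2112), 500 cells/well in OPTI-MEM, 1% FBS, got compounds for 60 min, then NCS for 30 min at 37C. Lysates were then assayed for phospho-KAP-1 by AlphaLISA (anti-pKAP1 donor, anti-KAP1 acceptor beads), 6 hr at 25C.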
Apoferritin bind = binds horse apoferritin like a general anesthetic; P02791; Potency, µM (titrated, usually from 77.5 µM), without a hit: at the highest dose activity change, negative = displacement, actives largely listed as inhibitors; apoferritin/1-aminoanthracene competitive binding, fluorescence; 350,000 tested, 0.074% active; AID 485281; note: potency is the fitted concentration of half-maximal effect; % is set by controls: 0 for no effect and ±100 for the full control effect; nearly all actives have a fitted effect of over 20% in size
Target sequence (P02791 2-175 limits assumed): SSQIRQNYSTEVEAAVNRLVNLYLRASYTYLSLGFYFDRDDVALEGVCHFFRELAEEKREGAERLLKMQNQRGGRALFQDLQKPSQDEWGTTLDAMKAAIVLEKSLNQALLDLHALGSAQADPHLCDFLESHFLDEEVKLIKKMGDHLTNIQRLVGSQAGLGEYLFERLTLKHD
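Horse-spleen apoferritin (10 uM) was mixed with 50% saturated 1-aminoanthracene in PBS, exposed to compounds for 10 min at room temperature, and read for fluorescence (ex 380 nm, em 535 nm). Competitive displacement was fitted with a four-parameter Hill equation.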
CBFb-RUNX1 inh = blocks binding between human CBF-beta and RUNX1; AlphaScreen CBFb-His/RUNX1-biotin binding, biochemical; Potency, µM (doses to about 59.8 µM), for inactives: top-dose activity, negative = inhibition, hits mostly inhibitors; 230,000 tested, under 10 active; AID 1477; note: % of control where 0% means no effect
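Inhibition was taken as any reduction in AlphaScreen signal from the CBF-beta–RUNX1 pair (His and biotin tags, 30 nM each), measured after compound (15 min) and bead (90 min) incubations at room temperature.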
* marks the source's active call; other numbers are inactive results; ? = inconclusive; / = no result given; [ ] = dose if it differs, or a comment. Shown are actives, neighbours in structure and some others; about 0.39% of the full set was active somewhere. Unless noted, calls come from the whole dose curve; as a rule, active = well fitted curve in the direction sought with a large enough effect; inconclusive = small, poorly fitted or top-dose-only effect, or another doubt; inactive = no such curve, though single readings can be large; an effect the other way counts as inactive or inconclusive.

SMILES | TRPV1 ag | TRPV1 PAM | A-T KAP1 phos | Apoferritin bind | CBFb-RUNX1 inh
Nc1nc(SCc2ccccc2)ns1 | 2 | 2 | 5% | ? | 2%
CCCCOc1ccc(CNC(=O)c2cnc3sc(N4CCOCC4)nn3c2=O)cc1 | / | / | / | 4.5µM* | /
O=C(CCCOc1ccc(Cl)cc1)N1CCCCCC1 | ? | -6 | / | -10% | 9%
C=C1CCN([C@H](C(=O)OCc2ccc(C)cc2)C(C)C)S(=O)(=O)c2ccccc21 | 21 | 22 | 40µM* | -5% | 25%
OC[C@H]1NC[C@@H](O)[C@@H](O)[C@@H]1O | / | / | / | 4% | 8%
CCc1cc(-c2oncc2-c2ccc(OC)cc2)c(O)cc1OC | / | / | / | -22% | 18%
Nc1nc(SCc2ccc(Cl)cc2)ns1 | -3 | 26 | 22% | 50µM* | -12%
COc1ccc(NC2c3ccccc3C(=O)N2Cc2ccc3c(c2)OCO3)cc1 (stereo not drawn) | 102* | 3 | 1% | -17% | -21%
COC(=O)N1C(=O)[C@@](CC(C)C)(c2ccccc2)N1C(=O)OC | 6 | -26 | 35µM* | -12% | /
Cc1cccc(NC(=O)c2ccc(NCC3CCCO3)c([N+](=O)[O-])c2)c1 (stereo not drawn) | 24 | -8 | 15% | 3% | 6%
CCc1nc(N2CCCC(C)C2)c2oc3ccccc3c2n1 (stereo not drawn) | ? | -3 | 40µM* | -10% | 22%
Cc1ccc(C(=O)Nc2ccc(N3CCN(C)CC3)cc2)cc1 | 8 | 1 | -4% | -7% | /
CCCCNc1c(-c2cccc(-c3cc(C(C)=O)cs3)c2)nc2ccc(C)cn12 | ? | 16 | 26% | / | /
COC(=O)C1=CN(C(C)c2ccccc2)C=C(C(=O)OC)C1c1cc(OC)c(OC)c(OC)c1 (stereo not drawn) | -7 | -6 | 7.1µM* | 152% | /
O=[N+]([O-])c1ccc(CNc2cccc(F)c2)s1 | -1 | ? | -6% | ? | /
C=CCOc1ccc(/C=C2\SC(N3CCCCC3)=NC2=O)cc1 | 82* | 14 | -1% | -9% | /
O=C[C@@H]1CCCN1C(=O)[C@@H]1CCCN1C(=O)OCc1ccccc1 | / | / | / | -10% | 3%
COc1cccc([C@@H]2Oc3ccc(OC)cc3C(=O)[C@H]2OC(=O)NS(=O)(=O)c2ccc(C)cc2)c1 | / | / | / | / | -7%
O=c1c(C(c2ccc(Cl)cc2)c2c(O)nc3n(c2=O)CCCS3)c(O)nc2n1CCCS2 | -3 | 23 | 32µM* | 5% | 10%
O=C(Nc1ccccc1)c1ccc(NC2CCCCC2)c(S(=O)(=O)N2CCOCC2)c1 | 86* | 15 | / | 10% | -6%
O=C1CN(CC(=O)N2CCOCC2)c2ccccc2O1 | -2 | ? | 28µM* | -24% | ?
O=C(Nc1ccc(Br)cc1)c1cc2ccccn2n1 | 85* | -26 | 5% | 1% | 7%
CC(C)(C)c1ccc(/C=C/C(=O)Nc2ccncc2)cc1 | 96* | -4 | 5% | ? | 0%
CCC(C)Sc1ccc(-c2nc3cnccn3c2NC2CCCCC2)cc1 (stereo not drawn) | 14 | 26 | 22µM* | / | /
Cc1ccc(CCNC(=O)c2cc3ccccn3n2)cc1 | / | / | / | -5% | /
SMILES | TRPV1 ag | TRPV1 PAM | A-T KAP1 phos | Apoferritin bind | CBFb-RUNX1 inh
CCCCNc1ccc2c3c(cccc13)C(=O)N(CCCC)C2=O | 92* | -5 | 28µM* | 2% | ?
CC1CCCC(C)N1C(=O)COc1cccc(Oc2ccccc2)c1 (stereo not drawn) | / | / | 34% | / | /
CCc1ccc(NC(=O)c2cc3ccccn3n2)cc1 | / | / | / | -2% | /
Cc1cc(C)n(-c2nnc(Cl)c3ccccc23)n1 | 0 | 3 | -5% | -3% | 10%
COc1cc(CCC(O)CC(=O)CCc2ccccc2)ccc1O (stereo not drawn) | 84* | 14 | 1% | 4% | 4%
COc1ccc(Br)cc1[C@H]1[C@H]2C=CC[C@@H](C)[C@@H]2C(=O)N1Cc1ccccc1 | ? | -4 | 40µM* | -13% | 6%
COCCNC(=O)c1cn(CCOC)c(=O)c2c1c1ccccc1n2C | 2 | -1 | 6% | 3% | /
c1ccc2c(c1)[nH]c1c(N3CCCC3)ncnc12 | 2 | -1 | -5% | 2% | -10%
Cc1cccc(NC(=O)c2ccc(NCC3CCCO3)c([N+](=O)[O-])c2)n1 (stereo not drawn) | 15 | -9 | 1% | 28µM* | -15%
Cc1noc(C)c1-c1ccc2ncnc(NCc3ccco3)c2c1 | / | / | / | 0% | -7%
CC(C)Oc1nc(-c2ccccc2Cl)nc2ccccc12 | 10 | -3 | 32µM* | -12% | 23%
COC(=O)N1C(=O)[C@](CC(C)C)(c2ccccc2)N1C(=O)OC | 13 | 9 | 17% | -15% | /
COc1ccc(NC(=O)C2CCCN(c3nccc(C)n3)C2)cc1 (stereo not drawn) | 94* | 22 | 3% | -3% | 1%
CC(=O)NCCCc1nc2ccccc2n1Cc1cc(C)ccc1C | 89* | 2 | -5% | -7% | -3%
COC(=O)CCc1c(C)c(C(=O)c2cc(OC)c(OC)c(OC)c2)c2ccccn12 | -5 | 22 | 3.5µM* | 4% | /
CN(C)C1CCc2[nH]c3ccc(NC(=O)c4ccc(F)cc4)cc3c2C1 (stereo not drawn) | / | / | / | 1% | -4%
Nc1ccc(N2CCCCC2)c2nonc12 | 1 | -15 | 23% | -11% | 0%
Cc1cccc(Cn2c(NCCO)nc3c2c(=O)n(C)c(=O)n3C)c1 | / | / | 32µM* | -3% | -10%
Cc1cc(C)cc(OC(=O)c2cc(-c3ccc(Cl)cc3)on2)c1 | / | / | / | 2% | /
CC(C)c1ccc(NC(=O)N2CCOCC2)cc1 | 95* | -27 | 1% | -7% | /
CC[C@H](C)[C@H](NC(=O)[C@H](Cc1ccc(O)cc1)NC(=O)[C@H](Cc1cnc[nH]1)NC(=O)[C@H](CCCNC(=N)N)NC(=O)[C@H](CC(C)C)NC(=O)[C@H](C)NC(=O)[C@H](CO)NC(=O)[C@H](Cc1ccc(O)cc1)NC(=O)[C@H](Cc1ccc(O)cc1)NC(=O)[C@H](CCCNC(=N)N)NC(=O)[C@H](C)NC(=O)[C@H](CCSC)NC(=O)[C@H](CC(=O)O)NC(=O)[C@H](CCC(=O)O)NC(=O)[C@H](C)NC(=O)[C@@H]1CCCN1)C(=O)N[C@@H](CC(N)=O)C(=O)N[C@@H](CC(C)C)C(=O)N[C@H](C(=O)N[C@H](C(=O)N[C@@H](CCCNC(=N)N)C(=O)N[C@@H](CCC(N)=O)C(=O)N[C@@H](CCCNC(=N)N)C(=O)N[C@@H](Cc1ccc(O)cc1)C(N)=O)[C@@H](C)O)[C@@H](C)CC | / | / | / | -1% | 12%
CSCC[C@H](NC(=O)[C@H](CC(C)C)NC(=O)[C@@H]1CCCN1C(=O)[C@H](Cc1ccccc1)NC(=O)[C@H](Cc1ccccc1)NC(=O)[C@@H]1CCC(=O)N1)C(N)=O | / | / | / | 19% | 12%
NCCCCCCCCCCNCCCN | / | / | / | -7% | 15%
Cc1nc2c(c(C)nn2-c2ccccc2)c(C)c1CCC(=O)NCCc1ccccc1 | / | / | / | -5% | /
O=C(N1CCOCC1)N1CCN(c2ccccc2F)CC1 | 83* | -9 | -4% | 3% | 0%
CCCCOc1ccc(NC(=O)C(=O)NCCCn2ccnc2)cc1 | 2 | -4 | -3% | ? | 2%
COCCNC(=O)c1c[nH]c2ccc(S(=O)(=O)N3CCOCC3)cc2c1=O | -2 | 12 | 16% | 4% | /
CCCCC(=O)Nc1nc2c(s1)COc1ccccc1-2 | 121* | 25 | 4% | ? | /
